Screens from PubChem BioAssay.
Sampled rows, rich in hits. Any-hit rate of the full collection: about 1.8%.
Tb PFK inh: inhibitors of T. brucei phosphofructokinase; T. brucei PFK, ADP-Glo luminescence; Potency, µM (titrated, usually from 57.5 µM), most hits filed as inhibitors; 330,000 tested, 0.17% active; AID 485367; also: nearly all actives have a fitted effect of over 60% in size
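Luminescent ADP detection (ADP-Glo, two-step: ATP depletion then ADP-to-ATP conversion for luciferase) reported PFK activity after 45 min room-temperature reaction of 1.25 nM enzyme with 0.5 mM F6P and 0.1 mM ATP at pH 8.0.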
PGK inhibitor: blocks T. brucei phosphoglycerate kinase | PGK/GAPDH coupled, Kinase-Glo luminescence, 60 min | Potency, µM (titrated, usually from 57.5 µM), usual class: inhibitors | P07378 | 380,000 tested, 0.043% active; also: nearly all actives have a fitted effect of over 60% in size
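Recombinant glycosomal PGK reaction used 1,3-bisphosphoglycerate generated in-well by GAPDH (100nM final) in 100mM TEA pH 7.6, 5mM MgCl2, 0.01% Tween-20. After 60 minutes at room temperature, ATP was read by Kinase-Glo Plus luminescence end-point.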
Pin1 inhibitor: blocks the human prolyl isomerase Pin1 | AID 504891 | Pin1 FP peptide displacement, HiFluor488, 10 min | Potency, µM (series often up to 115 µM), actives largely listed as inhibitors | 390,000 tested, 0.009% active; active = well fitted inhibition curve with a large enough effect in the polarisation, with a control signal flat, not every such curve was filed as active; inconclusive = small, poorly fitted or top-dose-only effect, or effect the other way, or a change in a side signal; inactive = no such curve, though single readings can be large or run the other way; the % refers to the polarisation
Target sequence (Q13526 whole entry, looked up): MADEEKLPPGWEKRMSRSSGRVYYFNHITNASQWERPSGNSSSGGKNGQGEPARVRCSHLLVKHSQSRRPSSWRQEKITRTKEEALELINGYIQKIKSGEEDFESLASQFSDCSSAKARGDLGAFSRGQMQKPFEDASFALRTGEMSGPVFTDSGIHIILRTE
GLP-1R inv ag: GLP-1 receptor (human) inverse agonism; HEK293 GLP-1R CRE-luciferase, luminescence, 24 h; GLP-1R form is constitutively active; Potency, µM (doses to about 38.3 µM), hits mostly inhibitors; 410,000 tested, 1.6% active; AID 624417; also: nearly all actives have a fitted effect of over 55% in size
Target sequence (P43220 whole entry, looked up): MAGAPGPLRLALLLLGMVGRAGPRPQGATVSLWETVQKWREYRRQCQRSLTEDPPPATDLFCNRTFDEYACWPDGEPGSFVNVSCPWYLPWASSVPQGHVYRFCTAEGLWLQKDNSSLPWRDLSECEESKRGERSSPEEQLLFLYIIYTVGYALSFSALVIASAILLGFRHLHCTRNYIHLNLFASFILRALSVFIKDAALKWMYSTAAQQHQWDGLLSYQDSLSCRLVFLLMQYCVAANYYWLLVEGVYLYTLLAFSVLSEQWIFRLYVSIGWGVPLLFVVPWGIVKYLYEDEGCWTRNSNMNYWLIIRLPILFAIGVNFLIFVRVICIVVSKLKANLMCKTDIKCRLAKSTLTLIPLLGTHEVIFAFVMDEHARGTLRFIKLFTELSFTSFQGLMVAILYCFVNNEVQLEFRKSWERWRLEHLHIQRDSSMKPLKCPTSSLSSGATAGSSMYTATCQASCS
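Stable HEK293 clone (constitutively active GLP-1R + cAMP-response luciferase); 200 cells/uL plated, 12 h pre-culture, compound 24 hr, 37 deg C/5% CO2; detection reagent 12 min RT; luminescence.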
GLP1R cytotox: cytotoxicity counter-screen for GLP-1 receptor inverse agonists; HEK293 cAMP-luciferase reporter cells, luminescence, 24 h; Potency, µM (doses to about 38.3 µM), usual class: inhibitors; 410,000 tested, 0.13% active; AID 624418;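 also: loss of luciferase light is scored as toxicity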
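Step one: seed cells (200 cells/uL, DMEM with 10% Nu serum, 1% pen-strep). Step two: 12-hour incubation at 37 deg C. Step three: pin 23 nL compound, incubate 24 hr. Step four: add luciferase reagent, read luminescence 12 min later.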
GLP-1R agonist: activates the human GLP-1 receptor; P43220; 380,000 tested, 0.007% active; HEK293 GLP-1R CRE-luciferase, luminescence, 4-6 h; cells express a hypersensitive GLP-1R form; Potency, µM (series often up to 45.6 µM), hits mostly activators
Of the large screens only hits and unclear results are named; the others gave an inactive call. Unless noted, calls follow the shape of the dose curve; as a rule, active = well fitted curve in the direction sought with a large enough effect; inconclusive = small, poorly fitted or top-dose-only effect, or another doubt; inactive = no such curve, though single readings can be large; an effect the other way counts as inactive or inconclusive.

CC(C)N(Cc1nc(-c2ccc(Cl)cc2)no1)C(=O)/C=C/c1ccccc1	GLP-1R inv ag 11µM
CC(C)S(=O)(=O)c1oc(-c2ccc(F)cc2)nc1S(=O)(=O)c1ccccc1	GLP-1R inv ag inconclusive, GLP1R cytotox inconclusive (no result: Tb PFK inh, Pin1 inhibitor, GLP-1R agonist)
COc1ccc(CCNC(=O)CCc2c(C)nc3c(c(C)nn3-c3ccc(C)c(C)c3)c2C)cc1OC	Pin1 inhibitor inconclusive (no result: Tb PFK inh)
O=C(Nc1ccc2oc(-c3cccc(Cl)c3Cl)nc2c1)c1cccc(Br)c1	none (no result: Tb PFK inh, GLP-1R agonist)
CCC(=O)Nc1ccc(OCc2cc(C3Nc4ccccc4C(=O)N3Cc3ccccc3)ccc2OC)cc1 (stereo not given)	none (no result: Tb PFK inh, PGK inhibitor, GLP-1R inv ag, GLP1R cytotox, GLP-1R agonist)
COc1cccc(NCc2cc(=O)oc3cc(C)c(C(C)C)cc23)c1	GLP-1R inv ag 11µM
Cc1ccc(S(=O)(=O)N(C)C)cc1NC(=S)NC12CC3CC(CC(C3)C1)C2	GLP-1R inv ag inconclusive
CCOC(=O)N/N=C/c1cn(CCCOc2ccc(C)cc2)c2ccccc12	GLP-1R inv ag inconclusive
C=CCNc1nc(-c2ccccc2)c(C(=O)OCC)cc1C#N	GLP-1R inv ag 5µM, GLP1R cytotox inconclusive
O=C(NC1CCCCC1)c1cc(C2CC2)nn1-c1ccccc1	GLP-1R inv ag 5.62µM
Cc1ccc(OCCNC(=O)c2ccc(COc3ccccc3)o2)cc1	GLP-1R inv ag inconclusive
COCC(=O)Oc1cc(-c2ccc(C)cc2C)c(OC(=O)COC)c(-c2ccc(C)cc2C)c1	GLP-1R inv ag 2.5µM (no result: Tb PFK inh, Pin1 inhibitor)
CCOC(=O)c1ccc(N2C(=O)C(O)=C(C(C)=O)C2c2ccccc2)cc1 (stereo not given)	none
COc1ccc(NC(=O)CC2C(=O)N(C)C(=S)N2CCc2ccc(F)cc2)cc1 (stereo not given)	GLP-1R inv ag 11.2µM
Cc1cccc(CNC(=O)c2ccc(C)c(-n3c(C)nc4cccnc43)c2)c1	Pin1 inhibitor inconclusive (no result: Tb PFK inh, GLP-1R agonist)
COc1ccc(S(=O)(=O)N(CC(=O)N2CCN(c3ccccc3OC)CC2)c2ccccc2)cc1	GLP-1R inv ag 10µM
O=C(/C=C\Nc1cccc(F)c1)c1ccc2c(c1)OCO2	GLP-1R inv ag 10µM
CCc1ccc(C(C)NC(=O)C2(C)CC2(Br)Br)cc1 (stereo not given)	GLP-1R inv ag 10µM
CC[C@H](C)[C@@H]1NC(=O)[C@@H](CC(C)C)NC(=O)[C@H](C(C)C)NC(=O)[C@H]2CSSC[C@H](NC1=O)C(=O)N2	GLP-1R inv ag 4µM, GLP1R cytotox inconclusive (no result: Tb PFK inh, PGK inhibitor, Pin1 inhibitor)
CCOC(=O)c1cc2c(ccn2C)n1CC(=O)N(Cc1ccccc1)c1ccccc1	GLP-1R inv ag 13µM
COc1ccc(C(O)(CCC(C)C)C(CN2CCOCC2)c2ccccc2)cc1 (stereo not given)	GLP-1R inv ag 10µM, GLP1R cytotox inconclusive
CCOCCCn1c(SCC(=O)Nc2ccccc2Cl)nc2c(oc3ccccc32)c1=O	none (no result: Tb PFK inh, GLP-1R agonist)
CN(C)CCCn1c(SCC(=O)Nc2nc(-c3cccc(Br)c3)cs2)nc2ccccc2c1=O	GLP-1R inv ag 11.2µM, GLP1R cytotox inconclusive
CCOC(=O)NNC(=O)c1[nH]c2ccc(Br)cc2c1-c1ccccc1	GLP-1R inv ag 10µM, GLP1R cytotox inconclusive
Cc1cc(O)c(C=O)c2c1C(=O)Oc1c(CO)c(O)c3c(c1O2)C(O)OC3=O (stereo not given)	Tb PFK inh 23.9µM, PGK inhibitor inconclusive, Pin1 inhibitor 3.16µM
Cc1nc2cc(-c3ccccc3)sc2c(=O)n1N	PGK inhibitor 10µM, GLP-1R inv ag inconclusive
COc1ccccc1N=Nc1ccc(O)c2ncccc12	Pin1 inhibitor inconclusive, GLP-1R inv ag inconclusive, GLP1R cytotox 1.3µM
CCN(C(=O)c1sc2nc3n(c(=O)c2c1C)CCCC3)c1ccccc1F	Pin1 inhibitor inconclusive (no result: Tb PFK inh, GLP-1R agonist)
CCn1c(=O)c(C(=O)CN(C)Cc2ccc(F)cc2)c(N)n(Cc2ccccc2)c1=O	GLP-1R inv ag 8.91µM
CC(=O)Oc1ccc(Cl)cc1CN(C(C)=O)C1CCCCC1	GLP-1R inv ag 8.9µM (no result: Tb PFK inh)
O=C(Nc1ccc(F)c(F)c1)c1cc(S(=O)(=O)NCc2ccc3c(c2)OCO3)ccc1F	GLP-1R inv ag inconclusive (no result: Tb PFK inh, GLP-1R agonist)
O=C(NCC12CC3CC(CC(C3)C1)C2)c1cc2n(n1)C(C(F)(F)F)CC(c1ccco1)N2 (stereo not given)	Tb PFK inh inconclusive, GLP-1R inv ag 3.5µM
Cc1cccc(C(C)C)c1-n1nnnc1-c1ccccc1	GLP-1R inv ag inconclusive
CCOC(=O)C(=O)Cc1nc(OCc2ccccc2)cc(OCc2ccccc2)n1	GLP-1R inv ag 10µM (no result: Tb PFK inh)
O=C(C1CCN(CC2CC=CCC2)CC1)N(CCc1ccccc1)Cc1ccccc1 (stereo not given)	GLP-1R inv ag inconclusive
COc1ccc(Br)cc1CNC(=O)C1CCN(c2nnc(-n3cccc3CNc3ccc(C)cc3)s2)CC1	GLP-1R inv ag inconclusive (no result: Tb PFK inh, PGK inhibitor, GLP-1R agonist)
Cc1c(C)n(CCCN(C)C)c2ncnc(NC3CCCCC3)c12	GLP-1R inv ag 3.98µM
Clc1ccc(C2CC(c3ccco3)n3ncnc3N2)cc1Cl (stereo not given)	GLP-1R inv ag 10µM
CCOC(=O)C1(Cc2ccccc2C)CCCN(C(=O)c2sccc2C)C1 (stereo not given)	GLP-1R inv ag 10µM
O=P(O)(O)OC[C@@H](O)CO	none (no result: Tb PFK inh, PGK inhibitor, Pin1 inhibitor, GLP-1R inv ag, GLP1R cytotox)
COc1ccc(CC(=O)N2CC3(C)CC2CC(C)(C)C3)cc1 (stereo not given)	GLP-1R inv ag 11.2µM (no result: PGK inhibitor)
CC(c1ccccc1)N(CCC(c1ccccc1)C1CCOC(C)(C)C1)C(=O)c1ccco1 (stereo not given)	GLP-1R inv ag 10µM
Cc1ccc(CSc2cn(CC(=O)N3CCCCC3)c3ccccc23)cc1	GLP-1R inv ag 10µM (no result: Tb PFK inh, GLP-1R agonist)
Cc1ccccc1NC(=O)/C(=C/c1ccco1)c1ccccc1	GLP-1R inv ag inconclusive
CSc1ncc(C(=O)NCc2ccc(Cl)cc2)c(C(F)(F)F)n1	none (no result: Tb PFK inh, GLP-1R agonist)
O=S(=O)(NCCSc1ccccc1)c1ccc(F)cc1	GLP-1R inv ag 10µM
CCOC(=O)/C=C1\SCC(=O)N1Cc1ccc(Br)cc1	GLP-1R inv ag inconclusive
CCn1c2ccccc2c2cc(CN3CCN(Cc4cc(OC)c(O)c(OC)c4)CC3)ccc21	GLP-1R inv ag 11µM (no result: Tb PFK inh, GLP-1R agonist)
O=C(Cc1ccc(NC(=O)N2CCSc3ncccc32)cc1)NCc1ccccc1	none (no result: Tb PFK inh, GLP-1R agonist)
CC(=O)NCCNC(=O)CCCn1c(=O)[nH]c2ccsc2c1=O	none (no result: Tb PFK inh)
C[C@@H]1NC(=O)c2cc([N+](=O)[O-])cc(I)c2OCC[C@@H](C(N)=O)NC(=O)[C@H](CCCCN)NC1=O	none
